Screening data as filed in PubChem.
rTrxR1 inhibitor: inhibitors of rat thioredoxin reductase 1. O89049. recombinant rTrxR1, NADPH fluorescence consumption, selenite substrate. Potency, µM (doses to about 114 µM), for the others: at the top dose activity change, negative = inhibition, most hits filed as inhibitors. 390,000 compounds, 1% hits. AID 588453; further: on the % scale 0 is the no-effect control and ±100 the full control effect; nearly all actives have a fitted effect of over 65% in size
Target sequence (O89049 whole entry, looked up): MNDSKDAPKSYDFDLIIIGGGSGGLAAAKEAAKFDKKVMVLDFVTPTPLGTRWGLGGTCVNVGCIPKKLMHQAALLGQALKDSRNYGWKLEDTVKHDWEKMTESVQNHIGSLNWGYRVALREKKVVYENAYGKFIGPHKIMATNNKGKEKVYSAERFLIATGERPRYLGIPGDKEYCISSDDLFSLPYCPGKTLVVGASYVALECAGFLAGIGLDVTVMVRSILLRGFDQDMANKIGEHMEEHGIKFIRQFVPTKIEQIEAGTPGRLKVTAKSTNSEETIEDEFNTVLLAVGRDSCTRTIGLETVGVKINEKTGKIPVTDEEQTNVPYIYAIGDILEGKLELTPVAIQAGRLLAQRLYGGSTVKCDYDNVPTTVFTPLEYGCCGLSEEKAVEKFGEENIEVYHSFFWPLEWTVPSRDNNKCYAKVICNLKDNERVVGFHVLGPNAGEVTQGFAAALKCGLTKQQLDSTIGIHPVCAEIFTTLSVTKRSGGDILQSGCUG
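Rat TrxR1 (90 nM in the dispensed reagent) was pre-reduced with 400 uM NADPH for 5 min at room temperature, then incubated with compound for 15 min. After 400 uM selenite was added, NADPH fluorescence (Ex 340/Em 450 nm) was followed for 8 min.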
Mito fusion yeast: inhibitors of mitochondrial division or activators of mitochondrial fusion; S. cerevisiae fusion-defective mutant growth rescue, CellTiterGlo 48 h; Potency, µM (highest dose often 46.1 µM), for the others: at the top dose growth rescue (activation), usual class: activators; 320,000 compounds, 0.23% hits; further: % of control where 0% means no effect; nearly all actives have a fitted effect of over 45% in size
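Luminescent cell viability in 1536-well qHTS format served as the measure of rescued growth in ts fusion-mutant S. cerevisiae cultured on non-fermentable YPEG for 48 hours at 37C.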
IDH1 R132H inh: human IDH1 R132H inhibition; O75874; Potency, µM (highest dose often 76.6 µM), for inactives: at the highest dose activity change, negative = inhibition, actives largely listed as inhibitors; AID 602179; 390,000 compounds, 0.093% hits; IDH1-R132H enzyme, NADPH consumption, diaphorase/resazurin fluorescence; further: on the % scale 0 is the no-effect control and ±100 the full control effect; nearly all actives have a fitted effect of over 65% in size
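IDH1-R132H (0.5 ug/mL dispensed) in pH 7.5 Tris buffer was preincubated 30 min with compound, then given a substrate mix of 0.016 mM NADPH and 2 mM alpha-KG for 80 min at room temperature; remaining NADPH was read by diaphorase/resazurin fluorescence.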
A549 tox: kills or reduces viability of A549 cells in Nrf2 counter-screen. A549 ARE-Fluc cells, CellTiter-Fluor viability, 18-24 h. Potency, µM (series often up to 46 µM), inactives show at the highest dose activity change, negative = cytotoxicity, most hits filed as inhibitors. 390,000 compounds, 0.16% hits. AID 504648; further: on the % scale 0 is the no-effect control and ±100 the full control effect
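Cytotoxicity counterscreen: CellTiter-Fluor fluorescence was measured in A549 ARE_Fluc cells after 18-24 h of compound exposure in a concentration series. The subsequent BugLite luminescent read reports ARE-luciferase activity.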
Nrf2 inh: inhibitors of Nrf2 signaling | A549 ARE-Fluc reporter, luciferase luminescence, 18-24 h | Potency, µM (doses to about 46 µM), without a hit: at the top dose activity change, negative = inhibition, hits mostly inhibitors | 360,000 compounds, 2.1% hits | AID 504444; further: on the % scale 0 is the no-effect control and ±100 the full control effect; nearly all actives have a fitted effect of over 60% in size
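Quantitative HTS in A549 cells stably bearing an antioxidant response element-firefly luciferase construct. Inhibition of Nrf2-driven transcription was scored by luminescence after 18-24 h of compound exposure at 37 °C.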
TrxR1 substrate: is turned over as a substrate by rat TrxR1. AID 588456. O89049. 390,000 compounds, 0.01% hits. Potency, µM (highest dose often 114 µM), for inactives: at the top dose activity change, negative = substrate turnover. purified TrxR1 substrate turnover, NADPH consumption readout; further: on the % scale 0 is the no-effect control and ±100 the full control effect; nearly all actives have a fitted effect of over 50% in size
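Rat TrxR1, dispensed at 90 nM, was prereduced with 400 uM NADPH (final) for 5 min at ~22 deg C, then incubated with compound 15 min before 400 uM selenite. A first-read NADPH fluorescence drop versus no-compound background flagged substrates.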
Starred values were filed as active, the others as inactive; ? = inconclusive; . = not tested or not shown; [ ] = remark or other dose. A selection: hits, their analogues and other compounds. The true share with any hit is near 3.1%. The call rests on the fitted dose curve; in most records, active means well fitted curve in the direction sought with a large enough effect; inconclusive means small, poorly fitted or top-dose-only effect, or another doubt; inactive means no such curve, though single readings can be large; an effect the other way counts as inactive or inconclusive. Potency means the concentration at half of the fitted maximal effect.

SMILES | rTrxR1 inhibitor | Mito fusion yeast | IDH1 R132H inh | A549 tox | Nrf2 inh | TrxR1 substrate
CC(=O)c1ccc(NS(=O)(=O)c2ccc(C(C)(C)C)cc2)cc1 | 8% | 16% | -4% | -17% | 8.2µM* | -7%
C[C@H](NC(=O)OC(C)(C)C)c1nnc(SCc2c(F)cccc2Cl)o1 | 39%[11.4 µM] | . | -3% | -1% | -13% | -1%
O=[N+]([O-])c1c(NCCCO)cc(SCc2ccco2)c2nonc12 | 14µM* | 0% | 0% | -13% | -8% | -14%
CCCCNC(=O)N1CCN(C(c2ccccc2)c2ccccc2)CC1 | 10%[57.1 µM] | 18µM* | 6% | -2% | -6% | 5%[57.1 µM]
COc1cccc(N2CCN(C(=O)Cn3cnc4onc(-c5ccc(F)cc5)c4c3=O)CC2)c1 | 37% | . | 12% | 3% | 16µM* | -3%
Cc1c(C(=O)NCC2COc3ccccc3O2)oc2ccc(S(=O)(=O)N3CC(C)CC(C)C3)cc12 (stereo not drawn) | 23%[57.1 µM] | 2% | 2% | 7% | -21% | 7%
O=C(Cn1cnc2ccccc21)Nc1ccc2c(c1)OCCCO2 | 12% | -2% | 2% | -15% | 13µM* | 9%
Cc1cc(-c2ccccc2)nc2cc(C(=O)Nc3cc(C(F)(F)F)ccc3Cl)nn12 | 0% | . | -3% | 13% | -5% | 14%
CCOC(=O)c1sc2nc(C)nc(NCc3ccc(F)cc3)c2c1C | 17% | -36% | 9% | 0% | ? | 63%
C=C1[C@@H](O)[C@H](CC(C)C)N(Cc2ccccc2Br)S1(=O)=O | 5µM* | . | 17% | -20% | ? | -3%[57.1 µM]
CC12CCC(=O)C=C1CCC1C2CCC2(C)C(c3csc(N)n3)CCC12 (stereo not drawn) | 0%[11.4 µM] | . | 0% | ? | 18µM* | 5%[11.4 µM]
O=C1c2ccccc2NC(c2ccc(-c3cccc(F)c3)o2)N1O (stereo not drawn) | -27% | 2% | . | -6% | 6% | -1%
Cc1sc2ncnc(N3CCN(c4ncccn4)CC3)c2c1C | -9%[11.4 µM] | 1% | 2% | -12% | 15µM* | -4%
CS(=O)(=O)N1CCc2cc(-c3csc(NC(=O)Cc4cccs4)n3)ccc21 | 3%[57.1 µM] | 27% | 3% | -19% | 18µM* | 6%[57.1 µM]
Cc1ccc2c(c1)c1c(c(=O)n(-c3ccccc3)c(=O)n1Cc1ccccc1C)n2C | 14% | . | -9% | 9% | 8% | 24%
CN(c1ccccc1)S(=O)(=O)c1ccc(NC(=O)c2ccccc2)cc1 | 13%[11.4 µM] | 22µM* | -1% | 3% | ? | -15%
Cc1ccccc1-c1nc(CS(=O)(=O)CC(=O)NCC(C)c2ccccc2)c(C)o1 (stereo not drawn) | 9% | . | 6% | 1% | 0% | -3%
CCOC(=O)c1ccc(-n2c(CN3CCC(C(N)=O)CC3)nc3ccc([N+](=O)[O-])cc3c2=O)cc1 | ? | 4% | 0% | -8% | -16% | -2%
CN(C)c1ccc(/C=C/c2ccnc3ccc(Cl)cc23)cc1 | 6% | . | . | . | . | 0%
COc1cccc(C2c3c(ncn(-c4ccccc4OC)c3=N)Oc3ccc4ccccc4c32)c1 (stereo not drawn) | . | . | . | ? | -26% | .
CCCCC1=CC2=C(c3ccco3)C(=O)C(C)(OC(=O)c3ccc(OC)cc3)C(=O)C2=CN1Cc1ccccc1 (stereo not drawn) | 45µM* | -3% | 3%[38.3 µM] | -8% | 4% | -5%
COc1ccc(NC(=O)c2ccco2)cc1NC(=O)c1ccc(OC(C)C)cc1 | -5% | . | 26% | 0% | -7% | -8%
COc1ccc(-c2cn3cc([N+](=O)[O-])ccc3n2)cc1OC | 14% | 2% | 9% | -1% | 3.7µM* | 1%
NC(=O)C1CCN(C(=O)COc2ccc(S(=O)(=O)NC3CCCC3)cc2)CC1 | 16% | 0% | -6% | 0% | 2% | 0%
O=C(NC1CCCCCC1)c1ccc([N+](=O)[O-])s1 | 5%[57.1 µM] | 6% | 1% | -4% | 2.1µM* | 3%[57.1 µM]
SMILES | rTrxR1 inhibitor | Mito fusion yeast | IDH1 R132H inh | A549 tox | Nrf2 inh | TrxR1 substrate
O=C(Nc1ncnc2c1C(c1ccccc1)c1c(ccc3ccccc13)O2)c1ccccc1 (stereo not drawn) | 10% | . | . | ? | ? | -4%
O=C(CC(Cl)(Cl)Cl)N1CCN(/[N+]([O-])=N/Oc2ccc([N+](=O)[O-])cc2[N+](=O)[O-])CC1 | ? | . | . | . | . | -2%
CCOC(=O)c1c(C)c(C)n(Cc2cccc(OC)c2OC)c1C | 15% | 17% | 3% | 9% | ? | 0%
O=S(Cc1cc(Oc2ccccc2)nc(-c2ccccc2)n1)c1ccccc1 (stereo not drawn) | 7%[57.1 µM] | 4% | 1% | -11% | 10µM* | -18%
O=C(NCC(c1cccnc1)N1CCN(c2ccccc2)CC1)OCc1ccccc1 (stereo not drawn) | -1% | 28% | 4% | -4% | -20% | -4%
O=C(NCCc1ccccc1)C(c1cccs1)N(C(=O)CCl)c1ccc(Cl)cc1 (stereo not drawn) | 3.2µM* | -9% | -6% | -3% | -17% | 2%
O=C(CN1C(=O)CC(c2ccco2)Sc2ccccc21)Nc1ccccc1F (stereo not drawn) | 25µM* | 21% | 15% | -5% | -7% | 2%
Cc1ccc(NC(=O)c2cccc(NC(=O)/C=C/c3ccco3)c2)cc1C | 20µM* | 5% | 1% | -29% | 5% | -6%
COC(=O)C(CCSC)NC(=O)c1c(C)oc2ncn(CC(C)C)c(=O)c12 (stereo not drawn) | 5% | . | -12% | 0% | 16% | -7%
O=C(NCc1ccco1)c1cccc(NC(=O)c2ccco2)c1 | 50µM* | 1% | 4% | -3% | -19% | 2%
CCCOC(=O)C1=C(C)CS[C@@H]2[C@H](NC(=O)COc3ccccc3)C(=O)N12 | -13% | . | . | . | . | 4%
CCN(CC)c1ccc(/C=C/c2cc(-c3ccccc3)c3ccccc3n2)cc1 | -13% | 3% | 1% | ? | 0% | -9%
CCCN1CNc2c(c(=O)[nH]c(=S)n2CCc2cc(C)cc(C)c2)C1 | -4% | . | . | 0% | -22% | 13%
COc1ccc(-c2cc(C(=O)NCCc3ccccc3)c3c(-c4ccccc4)[nH]nc3n2)cc1 | 25%[57.1 µM] | . | 0% | ? | -6% | 6%[57.1 µM]
CC(C)(C)OC(=O)N[C@@H](Cc1ccccc1)c1nnc(S(=O)(=O)Cc2cccc(F)c2)o1 | 0.63µM* | 3% | 2% | ? | ? | -9%
O=C(CCS(=O)(=O)c1cc2c3c(c1)CCN3C(=O)CC2)Nc1cccc(Br)c1 | 19%[57.1 µM] | . | 0% | -15% | 10% | 0%[57.1 µM]
CN(CCO)c1cc(N2CCCCC2)c2nonc2c1[N+](=O)[O-] | 45µM* | 1% | 4% | ? | ? | -18%
O=C(CNC(=O)C1CCCCC1)OC(C(=O)Nc1cc(C(F)(F)F)ccc1Cl)c1ccccc1 (stereo not drawn) | . | . | . | 4% | -11% | .
O=Cc1ccc(N2CCOCC2)cc1 | -3% | . | . | . | . | -10%
